# Several values for one entry are separate records, joined by “and”; a condition that tells them apart may be missing. Equal entries are not always repeated. Results filed as inconclusive are left out. Where a call stands in place of a potency, no number is given. The source holds several records for some structures; these can differ, active in one and inactive in another. Activity calls are given as the source filed them. Unless noted, calls come from the whole dose curve; as a rule, active = well fitted curve in the direction sought with a large enough effect; inconclusive = small, poorly fitted or top-dose-only effect, or another doubt; inactive = no such curve, though single readings can be large; an effect the other way counts as inactive or inconclusive.
# Experiments:
# [1] = Viability counterscreen for antagonist of constitutive androstane receptor (CAR) against the NCATS DSHEA and TCM libraries (AID 1794837);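 note: compound exposure lasted 24 h before viability reading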
# Summary of the method: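 Cells: HepG2 line carrying CYP2B6 reporter and hCAR, seeded and attached 5 h. Then pin-transferred test substances plus agonist CITCO at 48 uM final; 24 h incubation; fluorogenic viability reagent, 1 h.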
# [2] = Viability counterscreen for agonist of constitutive androstane receptor (CAR) against the NCATS DSHEA and TCM libraries (AID 1794838);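 note: HepG2 cells with CYP2B6 reporter and hCAR plus 0.75 µM PK11195 antagonist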
# Summary of the method: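 Cell health was measured as CellTiter-Fluor signal in HepG2-CYP2B6-hCAR cells treated for 24 h with substances alongside the hCAR antagonist PK11195 (0.75 uM final).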
# [3] = molecular target: Nuclear receptor subfamily 1 group I member 3 (Homo sapiens) (UniProt Q14994); test: Primary qHTS for agonist of constitutive androstane receptor (CAR) against the NCATS DSHEA and TCM libraries (AID 1794839);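 note: HepG2 cells expressing human CAR with a CYP2B6 reporter plus PK11195 antagonist; luciferase reporter luminescence read with ONE-Glo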
# Nuclear receptor subfamily 1 group I member 3 (Homo sapiens), sequence (Q14994 whole entry, looked up): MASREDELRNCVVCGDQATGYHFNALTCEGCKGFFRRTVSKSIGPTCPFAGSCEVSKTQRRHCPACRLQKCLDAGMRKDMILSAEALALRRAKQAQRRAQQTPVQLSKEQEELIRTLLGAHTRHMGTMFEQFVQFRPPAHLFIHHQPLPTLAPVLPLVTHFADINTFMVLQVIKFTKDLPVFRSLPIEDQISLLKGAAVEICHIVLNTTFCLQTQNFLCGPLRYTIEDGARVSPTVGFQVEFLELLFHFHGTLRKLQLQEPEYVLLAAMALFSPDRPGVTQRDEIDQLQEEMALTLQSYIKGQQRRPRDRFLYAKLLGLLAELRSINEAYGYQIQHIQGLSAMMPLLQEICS
# Summary of the method: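 qHTS, agonist mode: HepG2-CYP2B6-hCAR, 2,500 cells/well, 5 h attach; cpds + PK11195 0.75 µM final; 24 h, 37 °C, 5% CO2. Readouts: CellTiter-Fluor (405/540 nm), then ONE-Glo luminescence.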
# [4] = HepG2 viability counterscreen (readout 2: ATP content) against the NCATS DSHEA and TCM libraries (AID 1794840)
# Summary of the method: (§1)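 Same wells read twice: first fluorescence from cleaved GF-AFC substrate (25 uM final, 30 min, 37C) for live-cell protease, then CellTiter-Glo luminescence after 30 min at room temperature for ATP. HepG2 cells were exposed ~24 h to substances.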
# [5] = HepG2 viability counterscreen (readout 1: protease activity) against the NCATS DSHEA and TCM libraries (AID 1794841);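 note: cells exposed to compounds for about 24 h before the protease read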
# Summary of the method: as §1
# [6] = molecular target: Cytochrome P450 2D6 (Homo sapiens) (UniProt P10635); test: qHTS for inhibitors of CYP2D6 against the NCATS DSHEA and TCM libraries (AID 1919972); note: potency is the fitted concentration of half-maximal effect
# Cytochrome P450 2D6 (Homo sapiens), sequence (P10635 whole entry, looked up): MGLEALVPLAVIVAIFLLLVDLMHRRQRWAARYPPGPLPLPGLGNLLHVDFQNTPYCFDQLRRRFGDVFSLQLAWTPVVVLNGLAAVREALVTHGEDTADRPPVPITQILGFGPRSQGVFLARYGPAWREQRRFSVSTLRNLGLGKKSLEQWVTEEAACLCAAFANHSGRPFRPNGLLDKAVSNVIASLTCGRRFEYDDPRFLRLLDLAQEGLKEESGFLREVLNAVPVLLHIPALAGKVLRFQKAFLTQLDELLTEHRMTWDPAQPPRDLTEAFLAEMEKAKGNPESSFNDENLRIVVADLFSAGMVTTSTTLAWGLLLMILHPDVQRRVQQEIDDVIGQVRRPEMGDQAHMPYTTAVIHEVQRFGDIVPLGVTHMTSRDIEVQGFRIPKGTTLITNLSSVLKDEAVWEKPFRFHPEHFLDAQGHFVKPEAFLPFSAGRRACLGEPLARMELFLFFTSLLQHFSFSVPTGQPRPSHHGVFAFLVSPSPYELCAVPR
# Summary of the method: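 CYP2D6 enzyme with pro-luciferin substrate in manufacturer buffer (typically 100 mM KPO4), preincubated 15 min RT with substances (most at 19.5 nM upward); NADPH regeneration system (1x) started 30–45 min RT reaction; P450-Glo luminescence read after 30 min; quinidine as intraplate control.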
# [7] = KB-3-1 P-gp reporter qHTS against the NCATS DSHEA and TCM libraries (AID 1919975)
# Summary of the method: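 KB-3-1 parental line, 1536-well qHTS: cells seeded, ~4 h attachment, pintool compound addition, ~72 h at 37C, then CellTiter-Glo, 30 min RT, luminescence. Concentration-response format.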
# [8] = qHTS Counterscreen for compound interference against the NCATS DSHEA and TCM libraries (AID 1919978); conditions: firefly luciferase detection reagent interference, luminescence;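 note: compounds preincubated with 1 µM D-luciferin or buffer before detection reagent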
# Summary of the method: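 Compounds, titrated from 19.5 nM to 39.8 uM final, were pinned onto 1 uM D-luciferin or plain 100 mM potassium phosphate. After 15 min at room temperature, luciferin detection reagent was added for 30 min before the luminescence read.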
# [9] = Dual reporter qHTS for agonist of Pregnane X Receptor (hPXR) against the NCATS DSHEA and TCM libraries: Fluorescence readout (AID 1920058)
# Summary of the method: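 Viability readout (CellTiter-Fluor, 405/540 nm, 1 h) from agonist-mode PXR dual reporter in hPXR-Luc HepG2 cells. Substances ~24 h, 37 °C, 5% CO2; rifampicin reference, tetraoctyl ammonium bromide cytotoxic control.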
# [10] = molecular target: Nuclear receptor subfamily 1 group I member 2 (Homo sapiens) (UniProt O75469); test: Dual reporter qHTS for agonist of Pregnane X Receptor (hPXR) against the NCATS DSHEA and TCM libraries: Luminescence readout (AID 1920059)
# Nuclear receptor subfamily 1 group I member 2 (Homo sapiens), sequence (O75469 whole entry, looked up): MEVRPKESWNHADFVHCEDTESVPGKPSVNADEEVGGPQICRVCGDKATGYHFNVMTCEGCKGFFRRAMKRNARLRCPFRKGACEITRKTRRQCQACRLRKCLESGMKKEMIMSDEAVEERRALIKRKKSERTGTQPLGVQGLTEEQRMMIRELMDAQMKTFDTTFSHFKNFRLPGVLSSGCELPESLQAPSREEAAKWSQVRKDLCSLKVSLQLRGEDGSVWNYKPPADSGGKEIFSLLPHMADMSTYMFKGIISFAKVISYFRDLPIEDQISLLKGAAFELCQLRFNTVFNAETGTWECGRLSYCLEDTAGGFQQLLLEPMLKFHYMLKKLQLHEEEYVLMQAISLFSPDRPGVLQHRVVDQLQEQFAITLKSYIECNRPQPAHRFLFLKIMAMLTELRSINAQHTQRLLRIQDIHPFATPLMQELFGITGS
# Summary of the method: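 hPXR-Luc HepG2 cells, 2000/well in 5% charcoal-stripped FBS medium, attached 5 h, then exposed 24 h at 37C to compounds. Viability by CellTiter-Fluor, then luciferase luminescence with ONE-Glo.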
# [11] = molecular target: Nuclear receptor subfamily 1 group I member 2 (Homo sapiens) (UniProt O75469); test: Dual reporter qHTS for antagonist of Pregnane X Receptor (hPXR) against the NCATS DSHEA and TCM libraries: Luminescence Readout (AID 1920060);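 note: HepG2 cells carrying hPXR luciferase reporter stimulated with rifampicin at 2 µM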
# Summary of the method: (§2)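 HepG2 hPXR-Luc, 2000 cells/well, charcoal-stripped FBS medium; 5 h attach; RIF 2 uM final; 24 h 37C/5% CO2; CellTiter-Fluor 1 h, fluor 405/540; ONE-Glo 30 min RT, lum.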
# [12] = Dual reporter qHTS for antagonist of Pregnane X Receptor (hPXR) against the NCATS DSHEA and TCM libraries: Fluorescence Readout (AID 1920061)
# Summary of the method: as §2
# [13] = molecular target: Cytochrome P450 3A4 (Homo sapiens) (UniProt P08684); test: qHTS for inhibitors of CYP3A4 against the NCATS DSHEA and TCM libraries (AID 1919971); note: potency is the fitted concentration of half-maximal effect
# Cytochrome P450 3A4 (Homo sapiens), sequence (P08684 whole entry, looked up, canonical isoform): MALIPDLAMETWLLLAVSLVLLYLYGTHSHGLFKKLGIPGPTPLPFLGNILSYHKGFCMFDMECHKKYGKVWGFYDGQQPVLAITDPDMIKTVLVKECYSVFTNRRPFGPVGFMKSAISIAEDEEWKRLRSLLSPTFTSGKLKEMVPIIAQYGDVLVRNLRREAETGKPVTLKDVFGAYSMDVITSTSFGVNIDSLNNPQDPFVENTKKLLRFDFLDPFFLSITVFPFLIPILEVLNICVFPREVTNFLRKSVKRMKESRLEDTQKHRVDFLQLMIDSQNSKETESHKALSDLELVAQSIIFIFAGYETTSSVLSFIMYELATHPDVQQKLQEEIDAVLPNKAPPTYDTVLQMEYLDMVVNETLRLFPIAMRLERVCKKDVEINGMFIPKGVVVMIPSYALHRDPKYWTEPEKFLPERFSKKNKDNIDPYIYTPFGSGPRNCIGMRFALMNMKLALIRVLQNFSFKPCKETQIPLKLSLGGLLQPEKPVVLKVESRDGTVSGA
# Summary of the method: (§3)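 Each CYP isoform and its pro-luciferin substrate, at isoform-specific final concentrations, were preincubated 15 min at RT with substances. NADPH regeneration solution (1x) started a 30-45 min reaction, and P450-Glo luminescence was read.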
# [14] = molecular target: Cytochrome P450 2C9 (Homo sapiens) (UniProt P11712); test: qHTS for inhibitors of CYP2C9 against the NCATS DSHEA and TCM libraries (AID 1919973); note: potency is the fitted concentration of half-maximal effect
# Summary of the method: as §3
# [15] = molecular target: Cytochrome P450 2C19 (Homo sapiens) (UniProt P33261); test: qHTS for inhibitors of CYP2C19 against the NCATS DSHEA and TCM libraries (AID 1919974);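 note: luminescence from luciferin released by CYP2C19 oxidation of a pro-luciferin substrate; potency is the fitted concentration of half-maximal effect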
# Cytochrome P450 2C19 (Homo sapiens), sequence (P33261 whole entry, looked up): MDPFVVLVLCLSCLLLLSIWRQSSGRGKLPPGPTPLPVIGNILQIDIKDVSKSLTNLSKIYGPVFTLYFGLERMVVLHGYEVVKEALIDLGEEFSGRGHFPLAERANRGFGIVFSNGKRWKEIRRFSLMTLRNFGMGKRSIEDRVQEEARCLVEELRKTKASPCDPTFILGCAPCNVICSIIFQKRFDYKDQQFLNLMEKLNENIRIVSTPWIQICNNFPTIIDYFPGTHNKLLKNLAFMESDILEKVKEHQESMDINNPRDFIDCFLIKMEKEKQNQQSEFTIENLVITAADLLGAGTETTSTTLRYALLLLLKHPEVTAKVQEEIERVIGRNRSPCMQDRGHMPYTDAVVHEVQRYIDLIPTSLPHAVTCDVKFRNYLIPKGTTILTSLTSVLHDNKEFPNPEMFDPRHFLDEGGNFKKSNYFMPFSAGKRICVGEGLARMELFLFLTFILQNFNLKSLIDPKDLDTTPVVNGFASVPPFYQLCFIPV
# Summary of the method: as §3
# [16] = molecular target: Cytochrome P450 1A2 (Homo sapiens) (UniProt P05177); test: qHTS for inhibitors of CYPIA2 against the NCATS DSHEA and TCM libraries (AID 1919976); note: potency is the fitted concentration of half-maximal effect
# Cytochrome P450 1A2 (Homo sapiens), sequence (P05177 whole entry, looked up): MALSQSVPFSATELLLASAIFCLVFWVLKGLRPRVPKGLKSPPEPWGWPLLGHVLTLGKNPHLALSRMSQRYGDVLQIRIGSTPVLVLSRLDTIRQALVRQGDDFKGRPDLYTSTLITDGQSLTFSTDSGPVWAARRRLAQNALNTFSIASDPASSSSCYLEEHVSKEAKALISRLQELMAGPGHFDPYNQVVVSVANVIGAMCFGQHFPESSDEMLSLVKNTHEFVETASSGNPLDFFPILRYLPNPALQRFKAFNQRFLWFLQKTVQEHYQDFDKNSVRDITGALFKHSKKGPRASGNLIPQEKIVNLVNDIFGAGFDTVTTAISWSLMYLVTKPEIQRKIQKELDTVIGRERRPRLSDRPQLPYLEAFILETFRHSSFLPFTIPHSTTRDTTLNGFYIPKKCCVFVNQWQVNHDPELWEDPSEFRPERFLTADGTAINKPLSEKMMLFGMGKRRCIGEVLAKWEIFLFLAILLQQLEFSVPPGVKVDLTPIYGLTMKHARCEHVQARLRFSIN
# Summary of the method: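 Reaction started with 1x NADPH regeneration solution and run 30-45 min, room temperature, protected from light, after compounds sat 15 min with CYP1A2 and pro-luciferin substrate. P450-Glo detection gave luminescence; furafylline served as control.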
# [17] = Cell Viability - SK-N-SH (AID 435; calls by dose curve;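 note: potency is the fitted concentration of half-maximal effect; compound exposure lasted 40 h at 37 °C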); conditions: SK-N-SH neuroblastoma cell viability qHTS
# Summary of the method: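 Luminescent ATP signal served as the viability read-out after 40 hours of compound treatment of human neuroblastoma SK-N-SH cells. Concentration-response data, scaled between DMSO and 100 uM tamoxifen, gave AC50 values by standard Hill modeling.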
# [18] = Cell Viability - LYMP2-004 (AID 966); note: nearly all actives have a fitted effect of over 65% in size
# Summary of the method: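 AC50 values come from Hill modelling of concentration-dependent loss of intracellular ATP, measured by CellTiter-Glo luminescence. Human LYMP2-004 lymphoblastoid cells (2500/well) were exposed to compound for 24 h at 37 C.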
# [19] = Cell Viability - LYMP2-020 (AID 986); note: series mostly up to about 92 µM; nearly all actives have a fitted effect of over 55% in size
# Summary of the method: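 Cytotoxicity in qHTS format: luminescent ATP readout from CellTiter-Glo after 24 h compound exposure at 37 C in complete medium. LYMP2-020 lymphoblastoid cells were seeded at 2500/well; concentration-response data fitted to the Hill equation for AC50.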
# [20] = molecular target: Bile acid receptor (Homo sapiens) (UniProt Q96RI1); test: qHTS assay for small molecule antagonists of farnesoid X receptor signaling (AID 588526; calls by dose curve)
# Bile acid receptor (Homo sapiens), sequence (Q96RI1 whole entry, looked up): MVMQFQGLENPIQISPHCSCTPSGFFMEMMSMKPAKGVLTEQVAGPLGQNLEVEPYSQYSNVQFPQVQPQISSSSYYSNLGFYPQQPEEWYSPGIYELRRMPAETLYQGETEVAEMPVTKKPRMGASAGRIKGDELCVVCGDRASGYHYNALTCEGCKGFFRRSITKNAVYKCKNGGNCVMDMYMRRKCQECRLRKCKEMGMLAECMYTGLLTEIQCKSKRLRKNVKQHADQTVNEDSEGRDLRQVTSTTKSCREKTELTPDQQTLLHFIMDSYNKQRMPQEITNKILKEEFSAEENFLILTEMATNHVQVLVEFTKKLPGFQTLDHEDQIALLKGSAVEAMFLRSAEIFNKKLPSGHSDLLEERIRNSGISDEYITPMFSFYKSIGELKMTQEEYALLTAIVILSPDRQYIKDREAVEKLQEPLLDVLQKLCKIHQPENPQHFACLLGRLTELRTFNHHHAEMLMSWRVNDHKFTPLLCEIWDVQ
# Summary of the method: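 Antagonist mode: titrated compounds tested against chenodeoxycholic acid stimulation (normalized to 50 uM CDCA and DMSO) in GeneBLAzer HEK293T cells for 16 h. Beta-lactamase read by CCF4 fluorescence; IC50 from Hill fits.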
# [21] = molecular target: Glucocorticoid receptor (Homo sapiens) (UniProt P04150); test: qHTS assay for small molecule agonists of glucocorticoid receptor signaling (AID 588532; active = well fitted curve in the direction sought with a large enough effect in the signal ratio, with a control signal flat; the % refers to the signal ratio); conditions: HeLa MMTV-bla, beta-lactamase ratio, agonist, 18 h; stronger effect = higher value; percent of dexamethasone control, DMSO zero
# Summary of the method: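 HeLa GRE-bla reporter cells; 18 h compound exposure at 37 C; 2 h CCF4 loading at room temperature; fluorescence at 460 and 530 nm; EC50 by Hill equation.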
# [22] = qHTS assay for small molecule antagonists of peroxisome proliferator-activated receptor delta signaling (AID 588535; active = well fitted inhibition curve with a large enough effect in the signal ratio, with a control signal flat, not every such curve was filed as active; the % refers to the signal ratio;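 for max response: cells co-treated with a PPAR-delta agonist as stimulator during compound exposure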); conditions: HEK293T PPARd-UAS-bla, beta-lactamase FRET ratio, 18 h; 460 nm channel
# Summary of the method: (§4)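 Fluorescence from CCF4-loaded GeneBLAzer PPAR-delta-UAS-bla HEK293T cells (2 hrs RT loading) quantified reporter inhibition after an 18 hr, 37 C compound exposure across a titration.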
# [23] = molecular target: Peroxisome proliferator-activated receptor delta (Homo sapiens) (UniProt Q03181); test: as above
# Peroxisome proliferator-activated receptor delta (Homo sapiens), sequence (Q03181 whole entry, looked up): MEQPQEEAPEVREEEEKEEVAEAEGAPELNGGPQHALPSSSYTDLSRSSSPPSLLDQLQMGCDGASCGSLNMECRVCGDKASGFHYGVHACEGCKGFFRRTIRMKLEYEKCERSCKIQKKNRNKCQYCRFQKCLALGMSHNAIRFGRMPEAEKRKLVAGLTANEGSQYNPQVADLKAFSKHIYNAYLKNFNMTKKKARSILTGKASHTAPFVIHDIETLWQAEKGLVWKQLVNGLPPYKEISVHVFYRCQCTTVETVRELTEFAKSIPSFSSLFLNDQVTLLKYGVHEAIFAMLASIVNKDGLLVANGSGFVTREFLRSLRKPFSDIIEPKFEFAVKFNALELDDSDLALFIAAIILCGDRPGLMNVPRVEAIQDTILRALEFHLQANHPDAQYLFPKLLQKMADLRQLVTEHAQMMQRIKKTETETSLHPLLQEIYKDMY
# Summary of the method: as §4
# [24] = molecular target: Peroxisome proliferator-activated receptor gamma (Homo sapiens) (UniProt P37231); test: qHTS assay for small molecule antagonists of peroxisome proliferator-activated receptor gamma signaling (AID 588537; active = well fitted inhibition curve with a large enough effect in the signal ratio, with a control signal flat, not every such curve was filed as active; the % refers to the signal ratio;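 note: reporter cells co-stimulated with 50 nM rosiglitazone agonist during compound treatment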)
# Peroxisome proliferator-activated receptor gamma (Homo sapiens), sequence (P37231 whole entry, looked up): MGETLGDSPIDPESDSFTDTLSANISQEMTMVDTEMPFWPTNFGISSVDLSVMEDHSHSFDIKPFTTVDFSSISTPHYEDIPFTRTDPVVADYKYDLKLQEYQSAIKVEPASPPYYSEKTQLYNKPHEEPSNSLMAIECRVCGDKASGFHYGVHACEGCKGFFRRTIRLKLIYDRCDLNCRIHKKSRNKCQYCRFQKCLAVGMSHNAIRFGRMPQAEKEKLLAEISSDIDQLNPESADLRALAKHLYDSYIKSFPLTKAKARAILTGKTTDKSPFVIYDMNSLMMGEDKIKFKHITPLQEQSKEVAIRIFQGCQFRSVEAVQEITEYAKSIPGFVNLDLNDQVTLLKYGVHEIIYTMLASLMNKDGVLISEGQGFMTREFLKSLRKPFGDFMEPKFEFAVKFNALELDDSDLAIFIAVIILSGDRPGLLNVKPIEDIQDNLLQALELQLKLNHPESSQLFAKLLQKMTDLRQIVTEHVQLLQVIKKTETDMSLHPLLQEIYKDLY
# Summary of the method: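 Fluorescence at 460 and 530 nm (405 nm excitation) reported beta-lactamase cleavage of CCF4 after 2 h room-temperature loading. HEK293 reporter cells in 1% charcoal/dextran-treated FBS had received compound and rosiglitazone for 16 h.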
# [25] = molecular target: Vitamin D3 receptor (Homo sapiens) (UniProt P11473); test: qHTS assay for small molecule antagonists of vitamin D receptor signaling (AID 588541; calls by dose curve;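 note: receptor activated by calcitriol during compound treatment; series mostly up to about 77 µM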)
# Vitamin D3 receptor (Homo sapiens), sequence (P11473 whole entry, looked up): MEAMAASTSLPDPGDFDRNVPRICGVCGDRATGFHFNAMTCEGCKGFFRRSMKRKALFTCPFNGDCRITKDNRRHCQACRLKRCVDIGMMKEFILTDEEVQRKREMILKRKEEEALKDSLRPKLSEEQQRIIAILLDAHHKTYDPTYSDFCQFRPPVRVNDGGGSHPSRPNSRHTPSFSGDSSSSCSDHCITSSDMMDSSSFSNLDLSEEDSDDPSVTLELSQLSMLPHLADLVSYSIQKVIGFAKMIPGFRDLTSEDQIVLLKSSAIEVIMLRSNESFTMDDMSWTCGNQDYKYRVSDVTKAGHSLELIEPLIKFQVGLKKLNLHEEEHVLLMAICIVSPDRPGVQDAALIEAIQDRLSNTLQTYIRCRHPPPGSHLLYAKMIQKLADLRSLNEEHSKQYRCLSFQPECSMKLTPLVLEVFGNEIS
# Summary of the method: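 VDR-UAS-bla HEK293T cells in 2% charcoal-stripped FBS were stimulated with 1-alpha,25-dihydroxyvitamin D3 (3 nM final) plus compound for 16 h at 37 C. The beta-lactamase CCF4 readout was normalized to 50 nM agonist and DMSO, and Hill fits gave IC50.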
# [26] = molecular target: Vitamin D3 receptor (Homo sapiens) (UniProt P11473); test: qHTS assay for small molecule agonists of vitamin D receptor signaling (AID 588543; calls by dose curve)
# Summary of the method: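 Reporter cells (HEK293T, VDR-UAS-bla) were seeded in medium with 2% charcoal-stripped serum and incubated 5 h, then compounds in concentration series were added for 16 h at 37 °C. Stimulation was scaled between DMSO basal and 50 nM 1α,25-dihydroxyvitamin D3.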
# [27] = qHTS assay for small molecule agonists of retinoid X receptor alpha signaling (AID 588544); conditions: HEK293T RXRa-UAS-bla, beta-lactamase reporter, 18 h; 530 nm emission
# [28] = qHTS assay for small molecule agonists of the antioxidant response element (ARE) signaling pathway (AID 651741; active = well fitted activation curve with a large enough effect in the signal ratio; the % refers to the signal ratio; note: potency is the fitted concentration of half-maximal effect)
# Summary of the method: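 Stably integrated ARE-beta-lactamase reporter HepG2 cells; 16 h compound incubation, 37 C; LiveBLAzer FRET substrate 2 h at room temperature; fluorescence intensity.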
# [29] = qHTS assay to identify small molecules that stimulate interleukin-8 (IL-8) secretion (AID 651758; active = well fitted activation curve with a large enough effect in the signal ratio; the % refers to the signal ratio)
# Summary of the method: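 Compounds are added to THP-1 cells (2000 per well) and left 16 hrs at 37 C. A labeled anti-IL-8 antibody pair is then added, and IL-8 secretion is measured by time-resolved FRET after 1-3 hrs at room temperature.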
smiles,measurement,setting,value
CCCCCCCC/C=C\CCCCCCCCCCCC(=O)O,outcome,[1],inactive
same,outcome,[2],inactive
same,Potency,[3],inactive
same,outcome,[4],inactive
same,outcome,[5],inactive
same,Potency,[6],inactive
same,outcome,[7],inactive
same,max response,[8],1.35% (inactive)
same,outcome,[9],inactive
same,Potency,[10],inactive
same,outcome,[11],inactive
same,outcome,[12],inactive
CCCCCCC/C=C/C(=O)CCc1ccc(O)c(OC)c1,outcome,[1],inactive
same,outcome,[2],inactive
same,Potency,[3],inactive
same,outcome,[4],inactive
same,outcome,[5],inactive
same,Potency,[13],14.1 µM (active)
same,Potency,[6],10 µM (active)
same,Potency,[14],25.1 µM (active)
same,Potency,[15],6.31 µM (active)
same,outcome,[7],inactive
same,Potency,[16],25.1 µM (active)
same,max response,[8],6.04% (inactive)
same,outcome,[9],inactive
same,outcome,[11],inactive
C=CCc1ccc(OC)c(OC)c1,Potency,[17],> 92 µM (inactive)
same,Potency,[18],inactive
same,Potency,[19],inactive
same,outcome,[20],inactive
same,activation,[21],-12.3% (inactive)
same,max response,[22],10.2% and -6.71%
same,Potency,[23],inactive
same,outcome,[24],inactive
same,outcome,[25],inactive
same,outcome,[26],inactive
same,max response,[27],-12.6% and 4.43%
same,Potency,[28],33.5 µM (active) and inactive
same,Potency,[29],inactive
